The record followed here is PubChem BioAssay.

As a reminder, the viability is a read-out of living cells in per cent, often relative to untreated cells. As usually defined, the inhibition is the relative decrease from the control value, in per cent.

Assay [1] concerns the target ATP-dependent translocase ABCB1 (Homo sapiens) (UniProt P08183). The assay can be described thus: P-glycoprotein substrate transport blockade – cell-based (AID 377; in the data active = fluorescence slope change above about 50%). The following applies: MDR1-expressing cells, fluorescent substrate accumulation slope; stronger effect = higher value; concentration not given here.
A short description of assay [2]: compounds altering viability of human ES cells (AID 493140).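 Also: cells exposed to compounds for four days before counting.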 The conditions noted are these: human embryonic stem cell survival screen; stronger effect = higher value.
Assay [3] can be described thus: P. berghei load reduction in hepatocytes – cell-based, HepG2, luciferase luminescence, HepG2 viability, primary screen (AID 624349; in the data active = parasite load remaining mostly below about 12%, no sharp cut-off; inactive = mostly above about 10%;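 also: 100% = mean of DMSO negative control wells on the same plate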). The following applies: P. berghei liver stage in HepG2, luciferase luminescence, concentration not given here; parasite load remaining: stronger effect = lower value; viability: measured here: HepG2 viability without parasites.
In assay [4] the test system is Hepatitis C virus NS3 helicase. The assay can be described thus: blockers of NS3h binding to ssDNA – biochemical, fluorescence polarization, LOPAC1280 library, primary screen (AID 687035; in the data active = inhibition above about 37%). The following applies: Purified HCV NS3 helicase, Cy5-dT15 ssDNA binding fluorescence polarization; stronger effect = higher value; concentration not given here. Background: Polarisation of emitted light reports the rotation of a fluorescent probe.

Assay [5] can be described thus: compounds altering Cy5-DNA-NS3h complex signal – biochemical, LOPAC1280, artefact control for HCV NS3 helicase inhibitor project (AID 687037). The following applies: Cy5-DNA-NS3h complex fluorescence interference counterscreen. A general note: A counterscreen serves to expose hits that act by an unwanted route or on another target.
Assay [6] can be described thus: liver-stage malaria parasite load reduction – cell-based, known kinase inhibitor set, luminescence, hepatoma host viability (AID 624392).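 Also: infected cells incubated roughly two days before readout.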 The conditions noted are these: Plasmodium liver stage in hepatoma cells, luciferase luminescence, concentration not given here; liver cell % of control: measured here: host liver cell viability; parasite % of control: stronger effect = lower value.

Results filed as inconclusive are left out. Activity calls are given as the source filed them. Unless noted, no rule for the calls is given here.

ATP-dependent translocase ABCB1 (Homo sapiens), sequence (P08183 whole entry, looked up): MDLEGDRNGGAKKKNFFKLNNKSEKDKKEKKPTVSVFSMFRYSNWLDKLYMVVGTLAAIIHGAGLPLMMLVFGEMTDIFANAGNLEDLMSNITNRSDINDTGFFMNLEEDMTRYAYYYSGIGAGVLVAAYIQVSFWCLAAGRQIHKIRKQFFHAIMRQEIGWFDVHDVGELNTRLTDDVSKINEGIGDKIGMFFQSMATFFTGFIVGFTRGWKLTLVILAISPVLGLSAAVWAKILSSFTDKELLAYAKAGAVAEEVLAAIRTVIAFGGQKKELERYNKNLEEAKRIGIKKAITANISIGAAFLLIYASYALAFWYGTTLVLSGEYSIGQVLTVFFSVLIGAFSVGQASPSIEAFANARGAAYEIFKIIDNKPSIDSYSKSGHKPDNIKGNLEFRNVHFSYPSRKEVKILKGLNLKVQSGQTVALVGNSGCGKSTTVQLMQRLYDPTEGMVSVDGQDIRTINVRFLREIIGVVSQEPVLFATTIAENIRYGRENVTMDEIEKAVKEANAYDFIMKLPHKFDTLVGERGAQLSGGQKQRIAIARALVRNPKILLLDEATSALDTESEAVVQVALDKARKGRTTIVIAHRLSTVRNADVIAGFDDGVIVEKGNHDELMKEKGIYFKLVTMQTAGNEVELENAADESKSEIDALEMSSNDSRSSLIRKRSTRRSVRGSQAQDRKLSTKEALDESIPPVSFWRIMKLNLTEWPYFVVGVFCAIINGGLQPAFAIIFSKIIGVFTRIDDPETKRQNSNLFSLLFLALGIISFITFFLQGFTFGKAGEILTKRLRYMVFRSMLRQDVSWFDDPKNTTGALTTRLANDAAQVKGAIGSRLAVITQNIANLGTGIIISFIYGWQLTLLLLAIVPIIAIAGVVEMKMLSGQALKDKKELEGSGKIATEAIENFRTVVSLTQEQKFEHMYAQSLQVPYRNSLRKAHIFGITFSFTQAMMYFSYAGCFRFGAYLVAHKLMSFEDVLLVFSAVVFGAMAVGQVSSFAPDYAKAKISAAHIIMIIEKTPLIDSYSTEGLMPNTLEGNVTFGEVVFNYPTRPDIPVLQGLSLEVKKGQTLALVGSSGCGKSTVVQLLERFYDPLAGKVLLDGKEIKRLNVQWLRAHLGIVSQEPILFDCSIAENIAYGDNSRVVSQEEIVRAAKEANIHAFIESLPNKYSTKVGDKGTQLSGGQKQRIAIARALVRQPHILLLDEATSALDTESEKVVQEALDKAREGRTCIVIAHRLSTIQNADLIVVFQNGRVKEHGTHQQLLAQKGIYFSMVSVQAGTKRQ

In the case of `CC[C@@H](C)C(=O)O[C@H]1[C@H](O)[C@H]2[C@@H](CN3C[C@@H](C)CC[C@H]3[C@@]2(C)O)C2C[C@]34O[C@@]5(O)[C@@H](OC(=O)C(C)(O)CC)CC[C@@]3(C)[C@@H]5[C@@H](OC(C)=O)[C@@H](OC(C)=O)[C@H]4[C@@]21O` (stereo not given in full), in assay [1], the fluorescence slope change was 24.2% (inactive). Also, the survival in assay [2] is 6.33 (inactive). In addition, in assay [3], the parasite load remaining is 72.4% (inactive) and the viability came to 77.1%. Take `COC(C)C(O)(C(=O)OCC1=CCN2CC[C@H](O)[C@@H]12)C(C)C` (stereo not given in full): the fluorescence slope change in assay [1] was 29% (inactive). For the same compound, the survival in assay [2] is 1.33 (inactive). Regarding `CCN1C[C@]2(COC)CC[C@H](O)C34C5C[C@@H]6C(OC)C[C@@](O)(C5[C@H]6OC(C)=O)[C@@H](CC32)[C@@H]14` (stereo not given in full), the survival in assay [2] was 21.1 (inactive). Consider `CCC1C2CC3[C@@H]4N(C)c5ccccc5[C@]45CC(C2[C@H]5O)N3[C@@H]1O` (stereo not given in full), for which, in assay [1], the fluorescence slope change is 67.5% (active). In addition, the survival in assay [2] is 5.33 (inactive). In addition, in assay [3], the parasite load remaining was 65.3% (inactive) and the viability stood at 70.7%. For the compound `CCCCCCCCCCCCC/C=C/[C@@H](O)[C@@H](N)COP(=O)([O-])OCC[N+](C)(C)C`, in assay [2], the survival was 95.8 (inactive).

For the compound `CC(=O)O[C@@H]1CC(O[C@@H]2C(C)OC(O[C@@H]3C(C)OC(OC4CC[C@@]5(C)[C@H](CC[C@]6(C)[C@]5(C)C[C@@H](O)[C@]5(C)[C@@H](C7=CC(=O)OC7)CC[C@@]56O)C4)C[C@H]3O)C[C@H]2O)OC(C)[C@H]1OC1OC(CO)[C@@H](O)[C@@H](O)[C@@H]1O` (stereo not given in full), the survival in assay [2] was 0.333 (inactive).

In the case of `COc1cc2c(cc1O)C1Cc3ccc(OC)c(O)c3CN1CC2` (stereo not given), the fluorescence slope change in assay [1] is 144% (active). In assay [2], the survival was 1.58 (inactive). Also, in assay [3], the parasite load remaining is 63.3% (inactive) and the viability came to 69.6%. As for `CN1CCC2=C[C@@H](O)C3OC(=O)c4cc5c(cc4C3[C@H]21)OCO5` (stereo not given in full), in assay [1], the fluorescence slope change was 1.8% (inactive). Moreover, the survival in assay [2] was 6.42 (inactive). Turning to `CC(=O)O[C@@H]1CC(O[C@@H]2C(C)OC(O[C@@H]3C(C)OC(OC4CCC5(C)C(CCC6C5CC(O)C5(C)C(C7=CC(=O)OC7)CCC65O)C4)C[C@H]3O)C[C@H]2O)OC(C)[C@H]1OC1OC(CO)[C@@H](O)[C@@H](O)[C@@H]1O` (stereo not given in full), in assay [1], the fluorescence slope change is 3% (inactive). Take `CO[C@@H]1C=C2CCN(C)[C@@H]2C2c3cc4c(cc3C(=O)OC21)OCO4` (stereo not given in full): the fluorescence slope change in assay [1] was 12.6% (inactive). In assay [2], the survival was 4.75 (inactive). Take `CC1CCC2(NC1)O[C@H]1C[C@H]3[C@@H]4CC=C5C[C@@H](O)CC[C@]5(C)[C@H]4CC[C@]3(C)[C@H]1[C@@H]2C` (stereo not given in full): the survival in assay [2] is 4.83 (inactive). `NCC1OC(OC2C(N)CC(N)C(O)C2O)C(N)C(O)C1O` (stereo not given): in assay [1], the fluorescence slope change was 14.1% (inactive). Same read-out and setting: the figure for `C=C[C@@H]1CN2CCC1C[C@@H]2[C@@H](O)c1ccnc2ccccc12` (stereo not given in full) is 13.4% (inactive).

For the compound `CN1C2CCC1CC(O)C2` (stereo not given), the survival in assay [2] was 7.58 (inactive). In addition, in assay [3], the parasite load remaining is 64% (inactive) and the viability was determined as 69.9%. `C=CCN1CC[C@]23c4c5ccc(O)c4O[C@H]2/C(=N\NC(=O)c2ccccc2)CC[C@@]3(O)[C@H]1C5`: the inhibition in assay [4] is -6% (inactive). Further, the fluorescence ratio (interference) in assay [5] is 0.9 (inactive). Regarding `C[C@@H](N)[C@H](O)c1ccccc1`, the survival in assay [2] was 4.42 (inactive). Besides, in assay [3], the parasite load remaining is 62.7% (inactive) and the viability worked out at 76%. Take `CCN1C[C@]2(C)CC[C@H](OC)[C@]34C2[C@H](OC(C)=O)C2(OCO[C@@]25CC(OC)C2C[C@]3(O)C5[C@H]2OC)[C@@H]14` (stereo not given in full): the survival in assay [2] was 5 (inactive). Still for that read-out and setting: the value for `CC(=O)OC(C)C(C)C(=O)OC[C@]12C(C)[C@H]3O[C@@H]1C[C@]1(C)C(=CCC4[C@@]5(C)CCC(OC6O[C@H](C(=O)O)[C@H](O[C@H]7O[C@@H](CO)[C@@H](O)[C@@H](O)[C@@H]7O)[C@H](O)[C@H]6O[C@@H]6OO[C@@H](O)[C@H](O)[C@@H]6O)[C@](C)(CO)C5CC[C@]41C)[C@@H]2CC3(C)C` (stereo not given in full) was 2.17 (inactive). Consider `CN(C(Cc1ccc(OOSOc2cccc3cnccc23)cc1)C(=O)N1CCN(c2ccccc2)CC1)S(=O)(=O)c1cccc2cnccc12` (stereo not given), for which, in assay [3], the parasite load remaining is 43.1% (inactive) and the viability was 153%. Turning to `NS(=O)(=O)c1ccc(-c2ccc(C=C3C(=O)NC(=S)NC3=O)o2)cc1`, in assay [6], the liver cell % of control was 102% and the parasite % of control was 96.9% (inactive). Consider `C#CC1(O)CC[C@H]2[C@@H]3CCC4=CCCC[C@@H]4[C@H]3CC[C@@]21C` (stereo not given in full), for which the survival in assay [2] is 37.7 (inactive). Same read-out and setting: the figure for `CCCCCCCCCCCCCCC[C@@H](O)[C@@H](N)COP(=O)(O)O` is 93.8 (inactive). Take `O=C1Nc2ccc3ncsc3c2/C1=C/c1cnc[nH]1`: in assay [3], the parasite load remaining is 86.4% (inactive) and the viability came out at 77.5%. In the case of `O=C1NC(=O)C(=Cc2ccc(-c3ccc(S(=O)(=O)N4CCOCC4)cc3)o2)C(=O)N1`, in assay [6], the liver cell % of control was 98.4% and the parasite % of control was 98.3% (inactive).

In the case of `CC1(C)C(C=C(Br)Br)C1C(=O)OC(C#N)c1cccc(Oc2ccccc2)c1` (stereo not given), in assay [2], the survival is 82.3 (inactive). As for `[Cl-].[Cl][Pt].[NH2-].[NH2-].c1ccncc1`, the inhibition in assay [4] is -3% (inactive). Moreover, in assay [5], the fluorescence ratio (interference) is 0.9 (inactive). As for `N/C(=N\[N+](=O)[O-])N/N=C\c1ccc(-c2cccc([N+](=O)[O-])c2)o1`, in assay [3], the parasite load remaining is 33.3% (inactive) and the viability worked out at 91.9%.
